Columns and labels:
Settings in all cases: concentration: 1 μM,replicates: in singlicate; n = 1
[1] = tested on: RPS6KA4(Kin.Dom.1-N-terminal)
[2] = tested on: RPS6KA4(Kin.Dom.2-C-terminal)
[3] = tested on: RPS6KA5(Kin.Dom.1-N-terminal)
[4] = tested on: RPS6KA5(Kin.Dom.2-C-terminal)
[5] = tested on: T1, RSK1(Kin.Dom.1-N-terminal)
T1 construct: gene RPS6KA1

[6] = tested on: T2, RSK1(Kin.Dom.2-C-terminal)
T2 construct: gene RPS6KA1

[7] = tested on: T3, RSK2(Kin.Dom.1-N-terminal)
T3 construct: gene RPS6KA3

[8] = tested on: T4, RSK2(Kin.Dom.2-C-terminal)
T4 construct: gene RPS6KA3

[9] = tested on: T5, RSK3(Kin.Dom.1-N-terminal)
T5 construct: gene RPS6KA2

[10] = tested on: T6, RSK3(Kin.Dom.2-C-terminal)
T6 construct: gene RPS6KA2

[11] = tested on: T7, RSK4(Kin.Dom.1-N-terminal)
T7 construct: gene RPS6KA6

[12] = tested on: T8, RSK4(Kin.Dom.2-C-terminal)
T8 construct: gene RPS6KA6

S6K1 = tested on: S6K1
SBK1 = tested on: SBK1
SGK2 = tested on: SGK2
SGK3 = tested on: SGK3
SGK = tested on: SGK
SIK2 = tested on: SIK2
SIK = tested on: SIK
SLK = tested on: SLK
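Also: KINOMEscan kinase panel screen.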

SMILES | %Inh [1] [%] | %Inh [2] [%] | %Inh [3] [%] | %Inh [4] [%] | %Inh [5] [%] | %Inh [6] [%] | %Inh [7] [%] | %Inh [8] [%] | %Inh [9] [%] | %Inh [10] [%] | %Inh [11] [%] | %Inh [12] [%] | %Inh (S6K1) [%] | %Inh (SBK1) [%] | %Inh (SGK2) [%] | %Inh (SGK3) [%] | %Inh (SGK) [%] | %Inh (SIK2) [%] | %Inh (SIK) [%] | %Inh (SLK) [%]
O=C(Nc1n[nH]c2cc(-c3ccco3)ccc12)C1CC1 [SB-737447] | 0 | 18 | 0 | 23 | 16 | 0 | 22 | 0 | 18 | 0 | 26 | 10 | 4 | 23 | 30 | 34 | 47 | 0 | 0 | 13
Cn1ccc2ncnc(Oc3ccc(NC(=O)Nc4cnn(C(C)(C)C)c4)c(Cl)c3)c21 | 0 | 5 | 32 | 0 | 0 | 27 | 11 | 0 | 0 | 9 | 22 | 0 | 1 | 0 | 12 | 2 | 10 | 10 | 14 | 79
COC(=O)c1cccc(NC(=O)NC2CCN(c3ccnc(Nc4cc(OC)c(OC)c(OC)c4)n3)C2)c1 (centres unmarked) [GSK1379767] | 0 | 0 | 0 | 30 | 21 | 5 | 7 | 1 | 9 | 29 | 0 | 16 | 0 | 6 | 0 | 2 | 0 | 5 | 0 | 28
O=C(NCC1CC1)c1ccc(-c2cc(C(=O)NC3CC3)ccc2F)cc1 [GW810445] | 7 | 0 | 0 | 7 | 0 | 3 | 0 | 0 | 0 | 0 | 0 | 0 | 0 | 4 | 0 | 0 | 7 | 0 | 2 | 0
Cc1cccc2c(-c3ccncc3)c(-c3ccc(F)cc3)nn12.Cl [GW461487] | 0 | 0 | 0 | 6 | 11 | 51 | 3 | 32 | 0 | 19 | 21 | 83 | 5 | 8 | 8 | 13 | 0 | 0 | 0 | 15
Cl.c1ccc(Oc2ccc(Nc3ccnc4cc(-c5ccc(CN6CCNCC6)o5)ccc34)cc2)nc1 [GW567142] | 0 | 0 | 0 | 14 | 2 | 16 | 0 | 0 | 0 | 9 | 0 | 22 | 0 | 0 | 0 | 0 | 22 | 65 | 97.4 | 19
Cc1ccc(CC(=O)N2CCc3cc(-c4cn(C)c5ncnc(N)c45)ccc32)cc1 [GSK2634758] | 16 | 0 | 3 | 0 | 9 | 4 | 0 | 4 | 7 | 0 | 0 | 15 | 5 | 7 | 0 | 4 | 0 | 0 | 32 | 59
CC(C)c1nc(-c2cccc(NS(=O)(=O)c3ccccc3)c2)c(-c2ccnc(Nc3ccc4c(c3)CN(C)CC4)n2)s1 [GSK1649598] | 33 | 0 | 4 | 0 | 73 | 44 | 10 | 0 | 15 | 0 | 0 | 46 | 66 | 43 | 35 | 53 | 77 | 87 | 99.6 | 88
Cc1n[nH]c2cc(Nc3ccnc(Nc4cccc(CN5CCOCC5)c4)n3)ccc12 [GW682569] | 0 | 0 | 0 | 21 | 3 | 28 | 22 | 20 | 0 | 0 | 19 | 16 | 0 | 0 | 0 | 17 | 0 | 33 | 46 | 0
Cn1ccc2ncnc(Oc3ccc(NC(=O)Nc4cccc(C(F)(F)F)c4)c(Cl)c3)c21 | 2 | 0 | 0 | 2 | 0 | 86 | 13 | 16 | 0 | 27 | 0 | 41 | 2 | 0 | 0 | 0 | 0 | 9 | 10 | 63
CN(c1ccccc1CNc1nc(Nc2ccc3c(c2)CC(=O)N3)ncc1C(F)(F)F)S(C)(=O)=O | 89 | 46 | 71 | 14 | 86 | 0 | 89 | 0 | 91.1 | 7 | 67 | 2 | 22 | 3 | 0 | 32 | 18 | 40 | 16 | 94.8
NC(=O)Nc1sc(-c2ccc(F)cc2)cc1C(N)=O [GW789449] | 46 | 7 | 0 | 0 | 54 | 33 | 68 | 45 | 21 | 7 | 76 | 4 | 3 | 16 | 10 | 31 | 1 | 16 | 21 | 25
Cc1cccc(-c2nc(Nc3ccncc3)c3sccc3n2)n1 [GW869641] | 30 | 7 | 19 | 0 | 2 | 8 | 41 | 50 | 7 | 21 | 41 | 37 | 13 | 58 | 11 | 27 | 24 | 0 | 7 | 57
C[C@@H]1CNc2c(sc3ccc4nc(-c5ccc(O)cc5)ccc4c23)C(=O)N1 | 6 | 98.8 | 2 | 17 | 6 | 12 | 58 | 70 | 12 | 47 | 80 | 8 | 6 | 32 | 8 | 24 | 20 | 16 | 20 | 0
CCN1CCN(CCCC(=O)Nc2n[nH]c3nc(-c4ccc(O)cc4)c(Br)cc23)CC1 [SB-731579] | 5 | 98.5 | 4 | 0 | 0 | 0 | 13 | 0 | 0 | 30 | 20 | 0 | 0 | 10 | 0 | 0 | 0 | 0 | 0 | 78
C[C@@H]1CNc2c(sc3ccc4nc(-c5ccncc5)ccc4c23)C(=O)N1 | 33 | 98.7 | 0 | 0 | 0 | 0 | 4 | 0 | 10 | 33 | 38 | 21 | 0 | 30 | 0 | 18 | 0 | 0 | 5 | 1
CCn1c(-c2nonc2N)nc2cncc(CNC3CCNCC3)c21.Cl [SB-747651] | 44 | 6 | 78 | 0 | 21 | 0 | 16 | 6 | 7 | 9 | 10 | 25 | 60 | 25 | 7 | 43 | 0 | 0 | 0 | 9
CCCC(=O)Nc1n[nH]c2ncccc12 [SB-601436] | 3 | 3 | 0 | 0 | 0 | 0 | 19 | 0 | 0 | 0 | 0 | 0 | 0 | 2 | 17 | 10 | 7 | 0 | 0 | 0
Cl.Nc1n[nH]c2cc(-c3ccccn3)ccc12 [GSK2189892] | 15 | 0 | 26 | 0 | 29 | 0 | 0 | 0 | 0 | 0 | 3 | 0 | 0 | 28 | 0 | 0 | 0 | 0 | 0 | 14

— article PMC5540273 (PLoS ONE, 2017)
